Assay outcomes deposited in PubChem BioAssay by several laboratories.
Only some compounds are listed: those with a hit (about 5.1% of all), similar ones and a draw of the others.
CRFBP-R2 agonist: CRF-BP/CRF-R2 complex agonism | HEK293 CRF-R2/CRF-BP, calcium dye fluorescence (FLIPR); percent of saturating CRF peptide response | activation, % at 13.2 µM | AID 588473 | actives 0.46% (n = 350,000);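 active means activation of at least 50%, plus an integration ratio under a set limit after plate pattern correction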;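 further: plate controls were neutral control wells without compound for no effect and CRF at EC100 for full effect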
MPTP block: permeability transition pore inhibition | isolated mouse mitochondria, Ca2+ swelling absorbance, 30 min | inhibition, % at 10 µM | actives 1.4% (n = 360,000) | AID 602449;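 active means inhibition of 50% or more, scaled per plate between neutral and stimulator controls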;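 further: 0% = DMSO wells given calcium and 100% = 1 mM EGTA wells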
NR3A LBD binder: modulators (binders) of human NR3A ligand-binding domain | AID 1259313 | NR3A LBD differential scanning fluorimetry, Tm shift; 0% = protein alone, 100% = glycine-bound protein | actives 2.5% (n = 340,000) | Tm shift relative to glycine control, % at 25 µM;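 active means melting temperature shift of at least 10% of the positive control shift, at one fixed dose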
CRFR2-BP antag: antagonists of CRF-binding protein/CRF-R2 receptor complex | AID 588475 | HEK293 CRF-R2/CRF-BP, CRF-induced calcium fluorescence | actives 0.59% (n = 350,000) | inhibition, % at 11.8 µM;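 active means inhibition of the ligand-induced calcium signal above about 50% at the single tested concentration, limit read from the data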
ANO1 block: mouse TMEM16A channel inhibition, primary screen; actives 1.2% (n = 310,000); normalized B-score (activity score, 25-100; higher = stronger inhibition) at 10 µM; Q8BHY3; AID 588511; HEK293 TMEM16A/YFP iodide influx fluorescence, ionomycin;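 active means ratio plate-corrected score three or more library SD toward inhibition, starting fluorescence score within five deviations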;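 further: score derived from kinetic fluorescence span divided by baseline fluorescence per well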
Target sequence (Q8BHY3 whole entry, looked up): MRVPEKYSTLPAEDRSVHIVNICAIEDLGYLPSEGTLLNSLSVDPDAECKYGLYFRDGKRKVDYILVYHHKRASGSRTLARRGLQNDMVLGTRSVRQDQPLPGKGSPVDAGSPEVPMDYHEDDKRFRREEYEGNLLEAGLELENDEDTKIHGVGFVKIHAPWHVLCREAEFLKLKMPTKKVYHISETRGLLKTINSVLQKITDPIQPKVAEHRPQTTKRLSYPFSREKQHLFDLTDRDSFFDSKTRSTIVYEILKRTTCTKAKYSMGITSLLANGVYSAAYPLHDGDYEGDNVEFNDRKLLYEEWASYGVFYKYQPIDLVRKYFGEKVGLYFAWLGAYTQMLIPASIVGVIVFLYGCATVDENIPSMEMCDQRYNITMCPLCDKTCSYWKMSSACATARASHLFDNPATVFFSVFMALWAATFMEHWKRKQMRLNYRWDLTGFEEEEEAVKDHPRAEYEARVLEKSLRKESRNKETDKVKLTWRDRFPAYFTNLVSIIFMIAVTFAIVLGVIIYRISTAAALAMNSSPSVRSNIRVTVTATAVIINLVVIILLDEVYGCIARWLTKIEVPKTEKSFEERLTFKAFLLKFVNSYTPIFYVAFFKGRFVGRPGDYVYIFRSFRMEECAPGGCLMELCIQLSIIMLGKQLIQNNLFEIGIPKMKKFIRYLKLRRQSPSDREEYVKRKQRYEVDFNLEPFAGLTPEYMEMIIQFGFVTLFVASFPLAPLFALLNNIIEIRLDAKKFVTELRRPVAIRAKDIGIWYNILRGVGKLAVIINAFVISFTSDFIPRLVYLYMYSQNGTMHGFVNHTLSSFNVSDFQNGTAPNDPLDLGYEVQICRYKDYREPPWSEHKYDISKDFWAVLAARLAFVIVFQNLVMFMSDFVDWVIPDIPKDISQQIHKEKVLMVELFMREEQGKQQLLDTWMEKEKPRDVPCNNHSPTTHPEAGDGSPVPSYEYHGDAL
ANO1 activ: mouse TMEM16A channel activation, primary screen | actives 0.3% (n = 340,000) | HEK293 TMEM16A/YFP-H148Q/I152L, iodide quench fluorescence; hits give low values | Q8BHY3 | B-score at 10 µM;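 active means fluorescence-ratio B-score plate-corrected deviation score at least 3 library SD below zero, with starting fluorescence score within 5 deviations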;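 further: channel opened by trigger with iodide after compound preincubation; score built on the fluorescence ratio of max minus min over baseline; more negative score means more quench and so TMEM16A activation or potentiation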
* hit, by the source's call; i = inactive; . = no result shown.

SMILES | CRFBP-R2 agonist | MPTP block | NR3A LBD binder | CRFR2-BP antag | ANO1 block | ANO1 activ
O=C(C1=C[C@@H]2[C@H]3C(=O)N(c4cccc(Cl)c4)C(=O)[C@H]3[C@@H](C(=O)c3ccc(Cl)cc3)N2C=C1)c1ccccc1 | 32 | 4 | 14* | -40 | i | i
O=C(NCCS(=O)(=O)N1CCN(c2ccccc2F)CC1)c1ccc2c(c1)OCO2 | 0 | 1 | 31* | -3 | i | i
O=C(NC(Cc1ccccc1)C(=O)Oc1ccc2c(C(F)(F)F)cc(=O)oc2c1)OCc1ccccc1 (stereo unspecified) | 40 | 4 | 14* | -46 | i | i
N#C/C(=C\c1ccccc1[N+](=O)[O-])C(=O)NCc1ccccc1 | 23 | 2 | 3 | -31 | i | i
COc1ccc(OC)c(NC(=S)NN2CCN(C)CC2)c1 | -1 | -2 | -3 | 8 | i | i
COc1ccc(C(C)(O)c2nc(-c3ccc(F)cc3OC)cs2)cc1 (stereo unspecified) | . | 0 | . | . | . | .
O=C(CN1C(=O)/C(=C2\SC(=S)N(CCS(=O)(=O)O)C2=O)c2ccccc21)Nc1cccc(Br)c1 | -1 | 2 | 12* | -1 | i | i
CC(C)c1cccc(C2=CC(=O)C[C@H](c3ccc4c(c3)OCO4)C2)c1 | 0 | 3 | -1 | 6 | . | i
CCn1c(CNC(=O)c2ccc3c(c2)OCO3)nnc1SCC(=O)Nc1cc(C)ccc1OC | -1 | -6 | 10* | 8 | i | i
COc1ccccc1C(=O)Nc1ccc2c(c1)OCCO2 | -1 | 1 | -1 | 4 | i | i
c1ccc(OCCSc2nc3ccccc3[nH]2)cc1 | 0 | -6 | -15 | 12 | i | i
COc1ccc(C2=NN(c3ccc(C(=O)O)cc3)C(c3ccc(OC)c(OC)c3)C2)cc1 (stereo unspecified) | -1 | 1 | 0 | -11 | i | i
COc1ccccc1NC(=S)NCc1ccco1 | -1 | 1 | 0 | -17 | i | i
CCc1ccc(C2NC(=O)c3ccccc3O2)cc1 (stereo unspecified) | -1 | -1 | 0 | -22 | i | i
CC(=O)Nc1ccc(/C=N/Nc2nc3ccccc3s2)cc1 | -1 | 2 | 16* | 2 | . | i
Cc1cccc(NC(=S)N2CCN(S(C)(=O)=O)CC2)c1 | 2 | 0 | -1 | 1 | i | i
Cc1ccc(NC(=O)CSc2nnc(Cn3cnc4ccccc43)o2)c(C)c1 | -3 | 1 | -1 | 59* | i | i
COc1ccc(S(=O)(=O)N(c2onc(C)c2Cl)S(=O)(=O)c2ccc(OC)cc2)cc1 | -2 | 0 | -1 | 51* | i | i
O=C(Cc1c(C(=O)O)[nH]c2ccc(Cl)cc12)Nc1ccc2c(c1)OCCO2 | 5 | 0 | 12* | -15 | i | i
O=C(O)C1CCCCN1C(=O)c1ccc(S(=O)(=O)N2CCCCCC2)cc1 (stereo unspecified) | 3 | -1 | -2 | -7 | . | i
Cn1cncc1C#Cc1ccc2cc(C(C)(C)O)oc(=O)c2c1 | -2 | -1 | -1 | -4 | . | -11*
COc1cc2c(cc1NC(=O)C(C)OC(=O)c1ccc(S(=O)(=O)Nc3ccccc3Cl)cc1)oc1ccccc12 (stereo unspecified) | 3 | 10 | 10* | -1 | i | i
O=C(Nc1ccc(Oc2ncnc3cc(Cl)ccc23)nc1)c1cccs1 | -3 | 3 | 11* | 6 | i | i
Cc1cc(=O)[nH]c(SCC(=O)Nc2nc(-c3ccccc3)cs2)n1 | -3 | 2 | -4 | 5 | i | i
O=C(CSc1nnc(-c2cccs2)n1-c1ccccc1)N1CCOCC1 | -1 | 1 | -1 | -5 | i | i
SMILES | CRFBP-R2 agonist | MPTP block | NR3A LBD binder | CRFR2-BP antag | ANO1 block | ANO1 activ
Cc1csc(NC(=O)Cc2ccccc2[N+](=O)[O-])n1 | 208* | 0 | -3 | -128 | i | i
CC1(C)CC(=O)C=C(Nc2ccc([N+](=O)[O-])cc2)C1 | 0 | 0 | -1 | 10 | i | i
Cc1ccc(O)c(-c2cc(C(=O)Nc3ccc(S(=O)(=O)N4CC(C)OC(C)C4)cc3)[nH]n2)c1 (stereo unspecified) | -3 | 48 | 35* | -39 | i | i
CCSC1=C(C#N)C2(CCCCC2)C(C#N)=C(N)N1 | 2 | 0 | -14 | 1 | i | i
Cc1ccc(CN2C(=O)c3ccccc3C2c2nnnn2-c2ccc3c(c2)OCCO3)cc1 (stereo unspecified) | . | 2 | . | . | . | .
Cc1ncc(CO)c(/C=N/Nc2ccc(C(F)(F)F)cn2)c1O | 5 | 0 | 27* | 8 | i | i
C#CCOCCOCCOCCNc1nc(N2CCN(C(=O)CCCCCCCCCCNC(=O)[C@@H](CCSC)n3cc(CCO)nn3)CC2)nc(N2CCN(C(=O)CCCCCCCCCCNC(=O)[C@H](CCCN=C(N)N)n3cc(C[C@@H](C)CC)nn3)CC2)n1 | 3 | -12 | -19 | 6 | 100* | -26*
CCN(CC)c1ccc(/C=N/NC(=O)c2c[nH]c3ccccc23)cc1 | 0 | -2 | 9 | -31 | i | i
O=C(CN(c1cccc(Br)c1)S(=O)(=O)c1ccccc1)N/N=C/c1cc([N+](=O)[O-])ccc1O | 0 | 26 | 14* | -21 | i | i
COc1cccc(N2CCN(C(=O)CN3C(=O)NC(C)(c4ccc5ccccc5c4)C3=O)CC2)c1 (stereo unspecified) | 1 | -2 | 19* | -9 | i | i
CC(C)[C@H](NC(=O)OCc1ccccc1)C(=O)OCC(=O)Nc1ccc(N2CCOCC2)cc1 | 1 | -1 | -1 | -4 | i | i
Cc1ccc(C(=O)COC(=O)CNS(=O)(=O)c2ccccc2)cc1[N+](=O)[O-] | -2 | 0 | 18* | -10 | i | i
COC(=O)c1cn(CC(C)n2c(=O)c3ccccc3n2Cc2cc(C(C)C)no2)nn1 (stereo unspecified) | . | 1 | . | . | . | .
COc1cccc(NC(=S)NN2CCN(C)CC2)c1 | 0 | -2 | 12* | -4 | i | i
COc1ccc(CC(=O)OCC(=O)c2c[nH]c3ccccc23)cc1 | 1 | -1 | -4 | 8 | . | i
CCCn1cc(CN2CCc3ccc(NC(=O)C4CCCO4)cc3C2)c(C)n1 (stereo unspecified) | -1 | -1 | 3 | 6 | i | i
O=C(CCN1CCCO1)N1CCCC(Nc2cccc(F)c2)C1 (stereo unspecified) | 1 | -2 | . | 8 | . | .
COc1ccc(S(=O)(=O)N(C)c2ccc(C(=O)NCc3ccco3)cc2)cc1OC | -1 | 1 | 1 | -6 | i | i
CC(N)c1csc(Nc2nccc(C(F)(F)F)n2)n1 (stereo unspecified) | . | 1 | . | . | . | .
CC(=O)N1N=C(C)CC1c1ccc(OCc2ccccc2)cc1 (stereo unspecified) | -5 | 0 | -1 | 52* | i | i
COc1ccc2c(Cl)c(C(N)=O)sc2c1 | -1 | -1 | 34* | -51 | i | i
Cc1nn(-c2ccccc2)c(Cl)c1/C=N/Nc1ccc(S(=O)(=O)Nc2ccccc2C(=O)O)cc1[N+](=O)[O-] | -1 | 35 | 1 | 74* | i | i
C=C(C)COc1ccc(-c2[nH]ncc2Oc2ccccc2OC)c(O)c1 | -5 | 12 | 16* | 51* | i | i
